# Target: SECISBP2L
# Assay: pooled miR-30 sensor sort-seq; sequence = guide strand
# Conditions: shRNA
# Note: reference of the scale not given here.
row,Sequence,sensor-assay potency score (higher = more potent)
1,TAGTGTGAAAAGAAGCTGCAGT,0.417
2,TTCCTGGGAAACAATCTCCTGT,-0.00713
3,TAGTCCAGTATCTTCCTGGGAA,-0.242
4,TAGCTGAGGTAGTACTGCCTGT,-0.712
5,TATAACACACTTGATCTTGTTT,0.0597
6,TTGATCGACTATCAGGACCTGC,-0.0412
7,TTGAAACCCATCTTCATCCTGT,0.983
8,TTGCTGTGAAGCATCTACCAGA,-0.408
9,TACGCTAACAGGAACCAGCTTG,-0.34
10,TATAACATTATAGAGAGCCTCA,-0.0315
11,TTGTTGAATATTCTCATCCTTA,-0.343
12,TTTCTGAATACTCTTGAGCTGT,-0.537

# Target: SECISBP2
# Assay: as above
# Conditions: shRNA
row,Sequence,sensor-assay potency score (higher = more potent)
1,TAACACAAGCATCCACTTCTTT,-0.191
2,TTTCAAACTATTCTCAGCGTAA,-0.344
3,TTCACTGTCAAACTTTTGCTGA,-0.0289
4,TAACATTTTTAGGATCTGCTGA,0.162
5,TTTGACTGTATCTTCTCACAGT,0.358
6,TTGCAGTTCAGGAAAGTCCAGT,-0.458
7,TTCGCTTATGGTAACCATCTGA,0.0735
8,TTGACATCTGCTGATAACTTGA,-0.133
9,TTTTCTTCTTAAACAGAGCTTT,-0.323
10,TTTGATAACACTGCAGCTGGTT,0.27
11,TTGAGAGCAAACACAAAGGGAA,-0.174
12,TTTGTTGTAGGAAGGATCCGAA,-0.00971

# Target: SELL
# Assay: as above
# Conditions: shRNA
row,Sequence,sensor-assay potency score (higher = more potent)
1,TTATTGATGATTTCTACACATT,-1.76
2,TTGATATAGATCTCCACGCAGT,-0.218
3,TCACTTGACAGGTTGGTTCTGG,0.848
4,TTCTCTTGGATTTCTTGCCTTT,0.216
5,TTGTCTCGGCAGAATCTTCTAG,-0.184
6,TTTGACATATTGGACTAGGATT,-1.37
7,TTGTATGGCAACTAAATCTGTG,-0.502
8,TAATTGTCTCGGCAGAATCTTC,-1.3
9,TAAATCTGTGTAATTGTCTCGG,0.157
10,TTCAGTAAGAGATTTGTTGGTT,0.629
11,TTAATCATTGAGAAACTTTTGT,-0.0417
12,TAGGATTTGACCAGATTCCAGA,-0.318

# Target: SELO
# Assay: as above
# Conditions: shRNA
row,Sequence,sensor-assay potency score (higher = more potent)
1,ATCTTCTGCAGGTAGTGCCTTT,-1.13
2,TTGAGCTGCAGCTCCCAGCGCT,-0.647
3,TTTGGGATTACCATCATAGAAC,-1.22
4,TGTTTGTGAAGTCGGCACCGGT,-1.02
